From the supplement of paper PMC10981050
Where “and” joins values, the source holds several entries; their conditions need not be identical. Identical values can stand only once. Counter-ions that a name gives are not always drawn.

Experiments:
Test in all cases: cell viability relative to vehicle control; higher = less cytotoxic
Details in all cases: 10 µM
K562 = system: K562
In short: (§1)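 After removal of identity-inconsistent compounds, the Selleck bioactive, kinase and epigenetic probe libraries were screened on CRISPR-edited mutant clones and isogenic wild-type clones of four leukaemia lines. Plates were 384-well, each well holding 2000 cells in 50 µL medium and receiving a single 10 µM acoustically dispensed dose. CellTiter-Glo luminescence was read 48 h later, after the supernatant was taken off. Genedata Screener was used to express viability as percent of the on-plate vehicle control.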

MARIMO = system: MARIMO
In short: as §1

MOLM14 = system: MOLM14
In short: as §1

OCI-AML2 = system: OCI-AML2
In short: as §1

Compound	cell viability (K562; SRSF2 genotype: SRSF2 wt/wt)	cell viability (MARIMO; SRSF2 genotype: SRSF2 P95H/wt)	cell viability (MARIMO; SRSF2 genotype: SRSF2 wt/wt)	cell viability (MOLM14; SRSF2 genotype: SRSF2 P95H/wt)	cell viability (MOLM14; SRSF2 genotype: SRSF2 wt/wt)	cell viability (OCI-AML2; SRSF2 genotype: P95H/wt)	cell viability (OCI-AML2; SRSF2 genotype: wt/wt)	cell viability (K562; SRSF2 genotype: SRSF2 P95H/wt)
Cc1cc(N2C[C@@H](C)N[C@@H](C)C2)ncc1-c1ccc(-c2nc3c(ccn3C)c(=O)[nH]2)cc1	59%	79.6%	76.4%	0.95%	1.53%	5.67%	3.85%	–
O=c1cc(-c2ccc(O)cc2)oc2c([C@@H]3O[C@H](CO)[C@@H](O)[C@H](O)[C@H]3O)c(O)cc(O)c12 [Vitexin]	101%	108%	107%	101%	105%	103%	107%	109% and 103%
Nc1nc(N)c2nc(-c3ccccc3)c(N)nc2n1 [Triamterene]	33%	98.2%	101%	93.7%	101%	101%	101%	–
C[C@H](NC(=O)c1c(N)nn2cccnc12)c1cc2cccc(C#Cc3cnn(C)c3)c2c(=O)n1-c1ccccc1	94.3%	71%	63.4%	54.3%	57.1%	32.2%	41.6%	88.3% and 88.5%
Nc1nc(NC2CC2)cc(-c2cccc(Cl)c2Cl)n1	41.5%	41.3%	38%	34.5%	21.5%	60.8%	48.5%	26.5% and 36.8%
O=C(NC1CC1)c1cc(-c2cccs2)on1 [Isoxazole 9 (ISX-9)]	53.5%	58.5%	63%	46.8%	35.5%	74.8%	74.7%	–
Brc1ccc2[nH]ccc2c1 [5-Bromoindole]	107%	95.7%	98%	99.5%	103%	102%	115%	107% and 100%
C=CC(=O)Nc1cccc(Oc2nc(Nc3ccc(N4CCN(C)CC4)cc3)nc3ccsc23)c1	49.6%	31.2%	43.4%	0.27%	0.47%	0.27%	0.68%	16.7% and 14.4%
CC1(C)C[C@@H]1C(=O)N/C(=C\CCCCSC[C@H](N)C(=O)O)C(=O)O [Cilastatin]	105%	97%	100%	104%	103%	102%	110%	104% and 93.4%
O=C1[C@H](Cc2ccc(O)cc2)N2C(=O)CCN(C(=O)NCc3ccccc3)[C@H]2CN1Cc1cccc2ccccc12	47% and 37.9%	60.6% and 53.5%	59.4% and 48.2%	63.6% and 52%	43.8% and 35.6%	54.4% and 45.4%	42.3% and 36.8%	–
CCCCc1nc(C)c(CC(=S)N(C)C)c(=O)n1Cc1ccc(-c2ccccc2-c2nnn[nH]2)cc1 [Fimasartan]	106%	108%	109%	101%	103%	106%	93.1%	100% and 107%
Cc1cc(C)c(Nc2ccnc(Nc3ccc(C#N)cc3)n2)c(C)c1 [Dapivirine (TMC120)]	45.5%	86%	70.6%	75%	81.1%	69%	31.3%	–
NC1=N[C@@]2(c3cc(NC(=O)c4ccc(F)cn4)ccc3F)COC[C@H]2CS1	86.1%	89.6%	98.4%	99.7%	94.2%	94.4%	92.6%	94.7% and 91.1%
CCOC(=O)[C@H](CCc1ccccc1)N[C@@H](C)C(=O)N1C(=O)N(C)C[C@H]1C(=O)O [Imidapril HCl]	90.9%	84.9%	94.4%	95.1%	95.2%	108%	87.7%	93.9% and 85.6%
O=C(O)c1cc(=O)cc(C(=O)O)o1 [Chelidonic acid]	113%	110%	106%	101%	107%	110%	105%	105%
CC=C(C)C(=O)OC1C(OC(C)=O)C2(CO)C(O)CC3(C)C(=CCC4C5(C)CCC(OC6OC(C(=O)O)C(OC7OC(CO)C(O)C(O)C7O)C(O)C6OC6OC(CO)C(O)C(O)C6O)C(C)(CO)C5CCC43C)C2CC1(C)C (stereo not given) [Escin]	48.9%	90.1%	90.1%	53.3%	67.9%	23.9%	31.4%	–
CC(C)OC(=O)OCOP(=O)(CO[C@H](C)Cn1cnc2c(N)ncnc21)OCOC(=O)OC(C)C [Tenofovir Disoproxil Fumarate]	82.2%	79.8%	79.2%	34.7%	28.4%	14.3%	22.9%	92.9% and 94.9%

Compound	cell viability (K562; SRSF2 genotype: SRSF2 wt/wt)	cell viability (MARIMO; SRSF2 genotype: SRSF2 P95H/wt)	cell viability (MARIMO; SRSF2 genotype: SRSF2 wt/wt)	cell viability (MOLM14; SRSF2 genotype: SRSF2 P95H/wt)	cell viability (MOLM14; SRSF2 genotype: SRSF2 wt/wt)	cell viability (OCI-AML2; SRSF2 genotype: P95H/wt)	cell viability (OCI-AML2; SRSF2 genotype: wt/wt)	cell viability (K562; SRSF2 genotype: SRSF2 P95H/wt)
CC(C)Cn1cnc2c(N)nc3ccccc3c21 [Imiquimod]	77.2%	78.5%	92.4%	78.1%	84.8%	85.9%	85.4%	80.9% and 85.2%
CC(C)[C@H]1C(=O)N[C@@H](CCCNC(=N)N)C(=O)NCC(=O)N[C@@H](CC(=O)O)C(=O)N[C@H](Cc2ccccc2)C(=O)N1C [Cilengitide trifluoroacetate]	101%	102%	99.1%	103%	99.5%	104%	109%	98.5% and 105%
Cc1[nH]c2ccccc2c1C1=C(NCCc2ccc(F)cc2)C(=O)N(C)C1=O	102%	94.9%	100%	99.4%	105%	100%	89.8%	97% and 105%
C[C@@]1(C(=O)Nc2ccc(F)nc2)CCCN1c1nc(Nc2cc(C3CC3)n[nH]2)c2cccn2n1	63.7%	38.7%	33.2%	7.43%	9.62%	7.63%	19.3%	61.4% and 72.2%
CNS(=O)(=O)Nc1nccc(Cc2c(C)c3ccc(Oc4ncccn4)cc3oc2=O)c1F	72.2%	36%	36.9%	44.7%	30.6%	37.6%	40.4%	59.5% and 66.4%
CCCCCCCCCCCC(=O)O [Lauric Acid]	85.7%	89.8%	101%	92.6%	92.1%	94.9%	96.1%	91.8% and 82.9%
N#Cc1c(O)c2c(-c3ccc(-c4ccccc4O)cc3)csc2[nH]c1=O	103%	99.1%	103%	104%	99%	93.1%	101%	102% and 100%
COc1ccc(N2C(=O)/C(=C\c3ccc([N+](=O)[O-])s3)SC2=S)cc1	66.2%	71.8%	52.8%	36.7%	58.2%	0.66%	5.17%	–
CC(C)OC(=O)C(C(=O)OC(C)C)=C1SC=CS1 [Malotilate]	93.6%	76.5%	83.6%	89.5%	99.4%	85%	88.8%	92.5% and 94.4%
CS(=O)(=O)c1ccc(-c2nnc(/C=C/c3nnc(-c4ccc(C#N)cc4)o3)n2-c2ccccc2Cl)nc1	101%	104%	108%	106%	103%	99%	110%	105% and 94.2%
Cc1c(C(C)C)c(=O)n(-c2ccccc2)n1C [Propyphenazone (4-Isopropylantipyrine)]	97.5%	94%	105%	94.3%	101%	86.9%	97.4%	101% and 105%
Cc1cc(Cn2cnc3c2CC(C(=O)O)N(C(=O)C(c2ccccc2)c2ccccc2)C3)ccc1N(C)C (stereo not given)	99.5%	102%	101%	94.9%	97.2%	100%	117%	100% and 97.2%
CCOc1ccn(-c2ccc(F)cc2)c(=O)c1C(=O)Nc1ccc(Oc2ccnc(N)c2Cl)c(F)c1	42%	69.1%	82.8%	11.3%	6.04%	20.9%	28.1%	–
CCS(=O)(=O)N1CCN(c2ccc(Nc3ncc(C(N)=O)c(NC4CC4)n3)cc2)CC1	63.2%	65.2%	63.1%	7.8%	8.15%	12.1%	15.5%	–
CCn1cc(C(=O)O)c(=O)c2c(N)c(F)c(NC3CCCCC3)cc21	80.6%	94.2%	125%	106%	117%	120%	136%	–
c1nc2c(NC3CCCCC3)nc(Nc3ccc(N4CCOCC4)cc3)nc2[nH]1 [Reversine]	70.6%	38%	33.8%	9.79%	7.29%	10.8%	16.3%	–
C[C@@H](NC(=O)c1ncnc(N)c1Cl)c1ncc(C(=O)Nc2cc(C(F)(F)F)c(Cl)cn2)s1	51.4%	54.7%	58.1%	86.1%	95.3%	66.9%	69.8%	–
